Measured values as given in PubChem BioAssay AID950 (NMMLSC, 2007).
Hit rate of the full screen: of about 190,000 compounds, about 120 (0.063%) were called active. No stated cut-off is given here; in the data, active means inhibition above about 40%; inconclusive means no clear call, values can overlap the other calls; inactive means below that. The entries come from a sample that favours actives as a whole.

Each compound was assayed against Apoptosis regulator Bcl-2 (Homo sapiens) (UniProt P10415) (assay: inhibitors of Bim-Bcl-2 binding, primary screen, biochemical, multiplexed, human Bcl-2 family (AID 950;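 further: 0% = no compound wells with probe peptide and 100% = reference peptide inhibitor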)). Conditions: Bead-based flow cytometry, Bim peptide-Bcl-2 binding; at 10 µM; stronger effect = higher value.
Chain of Apoptosis regulator Bcl-2 (Homo sapiens) (P10415 whole entry, looked up): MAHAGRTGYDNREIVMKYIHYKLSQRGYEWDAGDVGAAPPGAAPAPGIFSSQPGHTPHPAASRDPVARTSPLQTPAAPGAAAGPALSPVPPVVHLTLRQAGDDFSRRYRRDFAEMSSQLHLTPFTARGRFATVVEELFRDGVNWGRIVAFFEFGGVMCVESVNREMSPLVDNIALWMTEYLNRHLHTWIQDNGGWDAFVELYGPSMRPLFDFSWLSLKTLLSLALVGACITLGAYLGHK

inhibition, inactive:
Cc1cccc(NC(=S)NCc2ccc3[nH]c4c(c3c2)CCCC4)c1 2%
Cn1cc(CCC(=O)N2CCCC(C(=O)c3ccc(C(C)(C)C)cc3)C2)cn1 (stereo not drawn) -5%
CC(C)CNC(=S)NC(=O)c1ccc(Cl)cc1 0%
Cc1ccc(-c2nc(C#N)c(NCCCn3ccnc3)o2)cc1 -2%
O=C(CSc1ccc(C(F)(F)F)cc1[N+](=O)[O-])NCCOc1ccccc1 -7%
O=C(C1CCCO1)N(c1ccc(F)cc1)C1C=CS(=O)(=O)C1 (stereo not drawn) -2%
CSCc1cc(N2CCOCC2)nc(SCc2ccc(Cl)cc2Cl)n1 -12%
COCCN(C(=O)C(C)C)c1nnc(-c2ccc(C(C)(C)C)cc2)s1 -5%
CC(=O)c1cc(C#N)c(N2CC(C)OC(C)C2)nc1C (stereo not drawn) -4%
CC(Sc1nnnn1C1CCCCC1)C(=O)O (stereo not drawn) -2%
COc1ccc(/C(C)=N/Nc2cc(C(F)(F)F)ccc2Cl)c(OC)c1 2%
O=[N+]([O-])/C(N=Nc1ccccc1)=N\Nc1ccccc1 -1%
CC1COc2ccccc2N1S(=O)(=O)c1ccccc1 (stereo not drawn) -1%
CCOC(=O)C1CCN(C(=O)C2(NC(=O)Nc3cccc(F)c3)CCCCC2)CC1 -2%
Cc1ccc(OC(=O)CCC(=O)Nc2ccc(Br)cc2)cc1 0%
CC1CCN(C(=S)c2cccc(O)c2)CC1 -5%
O=C(N/N=C1\CCSC1)c1cc(Cl)ccc1O 3%
CCc1nnc(NC(=O)CSc2nnnn2-c2cccc(C(C)=O)c2)s1 -2%
Nc1nc(SCC(=O)N2CCN(S(=O)(=O)c3ccc(Cl)cc3)CC2)n[nH]1 -1%
O=C(CC(=O)N/N=C\c1cccc(Cl)c1Cl)NCc1ccccc1 -2%
Clc1ccc(CSc2nnc(/C=C/c3ccccc3)o2)c(Cl)c1 -8%
CCOC(=O)C1CCCN(C(=O)/C=C/c2ccc(OC)cc2)C1 (stereo not drawn) -3%
CCC1CCCCN1S(=O)(=O)Cc1ccccc1Cl (stereo not drawn) 1%
Cn1ncc(N2CCN(S(=O)(=O)c3ccc(Br)cc3)CC2)c(Cl)c1=O -9%
CCOC(=O)c1sc(NC(=O)CSc2nc(O)c(Cc3ccccc3)c(=O)[nH]2)nc1C 0%
O=C(COC(=O)Cn1cnc2ccccc21)Nc1cccc2c1C(=O)c1ccccc1C2=O -1%
CCCc1cc(=O)[nH]c(SCc2cc(=O)oc3c(C)c(C)ccc23)n1 -3%
C/C(=N\NC(=O)c1cccnc1)c1ccc(-n2ccnc2)cc1 -4%
COc1ccc(N2CCN(C(=O)C3CCN(S(=O)(=O)c4ccc(C)cc4)CC3)CC2)cc1 2%
CCc1nnc(NC(=O)CCN(c2ccc(C)cc2)S(=O)(=O)c2ccccc2)s1 0%
CCN(CC)CCOC(=O)c1ccc(NC(=O)CNC(=O)c2ccccc2)cc1 -4%
C#CCOCCOCCOCCNc1nc(N2CCN(C(=O)[C@H](C(C)C)n3cc(CCO)nn3)CC2)nc(N2CCN(C(=O)[C@H](C(C)C)n3cc(CCO)nn3)CC2)n1 -3%
O=C(Nc1cccc(F)c1)N1C2CCC1CC(O)(c1cccnc1)C2 (stereo not drawn) 0%
CN1C(=O)/C(=C\c2cc(Br)cs2)c2ccccc21 -2%
COCCN(C(=S)Nc1ccccc1OC)C1CCN(C(C)C)CC1 -1%
CC1(C)C(c2cccs2)=[N+]([O-])C2(CCCCC2=O)N1O (stereo not drawn) -5%
COc1cccc(NC(=O)NCc2ccc(F)cc2)c1 0%
Cc1ccc(C(NC(=O)N2CCCC2)C(Cl)(Cl)Cl)cc1F (stereo not drawn) -1%
CCCCN(C(=O)COc1ccc(NC(C)=O)cc1)C1CCS(=O)(=O)C1 (stereo not drawn) -3%
CCn1c(=O)cc(SCC(=O)NCCC2=CCCCC2)c2ccccc21 8%
CCOC(=O)C(C)n1nc(-c2ccccc2)c2ccccc2c1=O (stereo not drawn) -1%
COc1cc(OC)c(C(=O)OC(C)C(=O)Nc2cc(C(F)(F)F)ccc2Cl)cc1OC (stereo not drawn) -3%
Fc1cccc(Cc2noc(CN3CCN(c4cnccn4)CC3)n2)c1 0%
